From the supplement of paper PMC13380429
Unmarked numbers belong to inactive results.

System: Vero E6 infected with SARS-CoV-2
Experiment: inhibition of SARS-CoV-2 cytopathic effect; higher = more antiviral protection, active = above 15
Settings: 48 h

| Compound | inhibition of SARS-CoV-2 cytopathic effect (1 nM) [%] | inhibition of SARS-CoV-2 cytopathic effect (8.33 nM) [%] | inhibition of SARS-CoV-2 cytopathic effect (100 nM) [%] | inhibition of SARS-CoV-2 cytopathic effect (833.33 nM) [%] | inhibition of SARS-CoV-2 cytopathic effect (10000 nM) |
| --- | --- | --- | --- | --- | --- |
| O=C(N[C@H]1CN2CCC1CC2)c1ccc2c(c1)OCCO2 | -2.13 | -1.4 | -0.74 | -0.26 | -1.59% |
| C=C1/C(=C\C=C2/CCC[C@]3(C)[C@@H]([C@H](C)OCCC(C)(C)O)CC[C@@H]23)C[C@@H](O)C[C@@H]1O [maxacalcitol] | 1.71 | 0.65 | -1.77 | 0.61 | -0.56% |
| CN1C[C@H](CNC(=O)OCc2ccccc2)C[C@@H]2c3cccc4c3c(cn4C)C[C@H]21 [metergoline] | -10.3 | -6.82 | -4.21 | -6.12 | -2.89% |
| COc1cc(OC)c(C(=O)CCCCN2CCC3(CC2)NC(=O)NC3=O)cc1NS(=O)(=O)c1ccc(C(F)(F)F)cc1 | 0.4 | 0.2 | -0.19 | 0.81 | 0.94% |
| O=S(=O)(O)CCS [mesna] | 2.64 | 4.29 | 1.16 | 5.57 | 0.95% |
| COc1ccc(/C=C/C(=O)O)cc1 [trans-4-methoxycinnamic-acid] | 1.02 | -0.31 | -1.64 | -0.87 | -1.56% |
| C[C@@H](O)[C@@H]1NC(=O)[C@H](CCCCN)NC(=O)[C@@H](Cc2c[nH]c3ccccc23)NC(=O)[C@H](Cc2ccccc2)NC(=O)[C@@H](NC(=O)[C@H](N)Cc2ccccc2)CSSC[C@@H](C(=O)N[C@H](CO)[C@@H](C)O)NC1=O [octreotide] | 2.23 | -0.63 | -1.24 | 3.26 | -1.58% |
| Cc1ccc(NC(=O)c2ccc(CN3CC[C@H](N(C)C)C3)c(C(F)(F)F)c2)cc1Nc1nccc(-c2cncnc2)n1 [bafetinib] | 3.35 | -0.19 | 0.01 | -3.15 | -4.8% |
| CC1CC(OC(=O)C(O)c2ccccc2)CC(C)(C)C1 (stereo not given) [cyclandelate] | -0.8 | 0.54 | -0.37 | -0.91 | -1.81% |
| CC(COc1ccccc1Cc1ccccc1)N1CCCCC1 (stereo not given) [benproperine] | -1.82 | 0.63 | -0.71 | -3.69 | -3.54% |
| C/C1=C/C[C@@H](/C(C)=C/c2csc(C)n2)OC(=O)C[C@H](O)C(C)(C)C(=O)[C@H](C)[C@@H](O)[C@@H](C)CCC1 [epothilone-D] | 2.13 | -0.55 | -1.83 | -0.53 | -1.4% |
| Nc1nc(N)c(N=O)c(OCC2CCCCC2)n1 | -3.27 | 3.73 | 1.88 | 5.81 | 18.5% (active) |
| Cc1nc(N)sc1-c1ccnc(Nc2ccc(N3CCOCC3)cc2)n1 | 0.34 | 0.72 | 0.35 | 2.13 | 2.1% |
| C[C@H]1[C@H](C)CC[C@]2(C(=O)O)CC[C@]3(C)C(=CC[C@@H]4[C@@]5(C)C[C@@H](O)[C@H](O)[C@@](C)(CO)[C@@H]5CC[C@]43C)[C@H]12 [asiatic-acid] | -2.75 | -0.62 | -0.32 | 1.12 | -3.69% |
| Clc1cccc(-c2nnnn2Cc2cccnc2)c1Cl | -1.94 | -0.7 | 0.71 | -2.59 | -3.45% |
